Screening data as filed in PubChem BioAssay.
This is a sample that favours compounds with a hit; in the whole collection about 2.4% have one here.
Pol kappa inh-1: DNA polymerase kappa (human) inhibition; Q9UBT6; purified Pol kappa, fluorescent DNA synthesis assay, 10 min; Potency, µM (top dose mostly 107 µM), without a hit: at the top dose activity, negative = inhibition, actives largely listed as inhibitors; hit rate 0.53% among 400,000; AID 588579; further: potency means the concentration at half of the fitted maximal effect; on the % scale 0 is the no-effect control and ±100 the full control effect
Target sequence (Q9UBT6 whole entry, looked up): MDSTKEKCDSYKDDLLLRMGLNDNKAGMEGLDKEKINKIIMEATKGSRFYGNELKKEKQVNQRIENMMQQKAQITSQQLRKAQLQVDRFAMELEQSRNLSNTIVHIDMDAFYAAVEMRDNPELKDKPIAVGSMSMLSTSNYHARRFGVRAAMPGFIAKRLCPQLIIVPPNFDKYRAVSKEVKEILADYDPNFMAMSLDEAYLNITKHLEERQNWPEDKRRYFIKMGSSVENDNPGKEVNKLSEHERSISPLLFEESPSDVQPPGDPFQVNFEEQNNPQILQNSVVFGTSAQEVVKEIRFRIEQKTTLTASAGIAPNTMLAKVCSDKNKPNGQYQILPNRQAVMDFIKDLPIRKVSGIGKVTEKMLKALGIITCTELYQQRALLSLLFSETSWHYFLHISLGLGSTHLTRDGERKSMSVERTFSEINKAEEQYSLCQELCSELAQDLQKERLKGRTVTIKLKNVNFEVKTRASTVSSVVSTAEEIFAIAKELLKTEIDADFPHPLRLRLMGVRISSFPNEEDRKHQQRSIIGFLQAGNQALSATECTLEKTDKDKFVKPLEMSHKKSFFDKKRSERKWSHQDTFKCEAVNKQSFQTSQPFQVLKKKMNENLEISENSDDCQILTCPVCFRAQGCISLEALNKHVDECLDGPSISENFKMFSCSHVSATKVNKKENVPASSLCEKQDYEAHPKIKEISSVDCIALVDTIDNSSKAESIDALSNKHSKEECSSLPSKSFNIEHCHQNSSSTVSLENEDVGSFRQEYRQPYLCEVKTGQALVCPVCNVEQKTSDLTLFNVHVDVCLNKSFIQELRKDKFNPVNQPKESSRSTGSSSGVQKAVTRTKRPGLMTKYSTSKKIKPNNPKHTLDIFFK
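10 nM Pol kappa was preincubated with compounds for 15 min at room temperature. Reaction started with 50 nM (final) substrate. Fluorescence read kinetically at 0 and 10 min.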
Pol beta inh: DNA polymerase beta (human) inhibition; Pol beta primer extension/strand displacement, fluorescence kinetic; Potency, µM (top dose mostly 114 µM), for inactives: at the highest dose activity change, negative = inhibition, most hits filed as inhibitors; hit rate 1.3% among 340,000; further: potency means the concentration at half of the fitted maximal effect; on the % scale 0 is the no-effect control and ±100 the full control effect
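Reaction started by 50 nM substrate onto compound-treated Pol beta (10 nM, 15 min preincubation, room temperature); plates read at 0 min and 10 min. Normalized concentration-effect data fitted by four-parameter Hill equation.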
Pol eta inh-1: blocks human DNA polymerase eta activity. Potency, µM (top dose mostly 114 µM), inactives show at the highest dose activity change, negative = inhibition, usual class: inhibitors. Q9Y253. recombinant Pol eta, fluorescent DNA replication assay. AID 588591. hit rate 1.2% among 390,000; further: potency means the concentration at half of the fitted maximal effect; on the % scale 0 is the no-effect control and ±100 the full control effect
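Fluorescent replication assay: 50 nM final substrate added after a 15 min room-temperature compound preincubation with 10 nM enzyme. Signal taken at 0 min and again at 10 min.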
POLI inh: blocks human DNA polymerase iota activity | Q9UNA4 | Pol iota fluorescent replication assay, 10 min | Potency, µM (highest dose often 115 µM), for inactives: at the highest dose activity, negative = inhibition, most hits filed as inhibitors | hit rate 1% among 390,000; further: potency means the concentration at half of the fitted maximal effect
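Fluorescent replication assay read twice, at 0 min and 10 min after adding 50 nM (final) substrate. Enzyme (10 nM) and compounds were first incubated 15 min at room temperature; enzyme-free buffer wells were negative controls.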
WRN helicase inh-1: blocks human WRN helicase. Q14191. WRN helicase unwinding, fluorescent forked duplex, kinetic. Potency, µM (titrated, usually from 114 µM), inactives show at the top dose activity change, negative = inhibition, usual class: inhibitors. hit rate 0.46% among 360,000. AID 651768; further: potency means the concentration at half of the fitted maximal effect; on the % scale 0 is the no-effect control and ±100 the full control effect; nearly all actives have a fitted effect of over 55% in size
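Primary qHTS, 1536-well format. 20 nM WRN + compound, 15 min RT; start with 100 nM forked fluorophore/quencher duplex, 2 mM ATP (final); kinetic read ex 525/em 598 nm.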
FEN1 inh-1: inhibitors of human flap endonuclease 1 | P39748 | Potency, µM (top dose mostly 114 µM), inactives show at the highest dose activity change, negative = inhibition, most hits filed as inhibitors | hit rate 0.35% among 390,000 | Recombinant FEN1 flap cleavage, fluorescence, 15 min | AID 588795; further: potency means the concentration at half of the fitted maximal effect; on the % scale 0 is the no-effect control and ±100 the full control effect; nearly all actives have a fitted effect of over 65% in size
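Enzyme 10 nM, 15 min RT preincubation with compound; start with substrate 50 nM final; reads at 0 and 15 min; qHTS titration, four-parameter Hill fit.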
BAZ2B inh: confirmation of human BAZ2B bromodomain inhibitors; AID 588809; AlphaScreen BAZ2B / biotin-H3K14Ac peptide displacement; hit rate 100% among 25; shares compounds with Pol kappa inh-1; Potency, µM, actives largely listed as inhibitors; calls by dose curve
BAZ2B bead ctr: interferes with AlphaScreen signal in BAZ2B counterscreen; shares compounds with Pol kappa inh-1; AlphaScreen biotin-His6 peptide bead counterscreen, signal decrease; Potency, µM (doses to about 57.1 µM), for the others: at the top dose activity change, negative = inhibition, hits mostly inhibitors; 25 tested, under 10 active;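 active means clear concentration-dependent signal drop in the bead assay lacking the target, so a primary-screen artifact; inconclusive means weak, partial or single-dose response; inactive means no response, so a real primary hit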
TbPGK inh: blocks T. brucei phosphoglycerate kinase; hit rate 79% among 500; Potency, µM (doses to about 57.5 µM), for inactives: at the highest dose activity change, negative = inhibition, actives largely listed as inhibitors; TbPGK coupled GAPDH assay, Kinase-Glo luminescence; AID 686980; shares compounds with Pol kappa inh-1; further: potency means the concentration at half of the fitted maximal effect; on the % scale 0 is the no-effect control and ±100 the full control effect; nearly all actives have a fitted effect of over 65% in size
POLI cherry-pick: Inhibitors of human DNA polymerase iota, confirmation; shares compounds with Pol kappa inh-1; Pol iota primer extension, TAMRA/BHQ fluorescence; Potency, µM, hits mostly inhibitors; hit rate 77% among 1,500; further: potency means the concentration at half of the fitted maximal effect
GALK confirm: confirmation of human galactokinase (GALK) inhibitors | shares compounds with Pol eta inh-1 | Potency, µM (doses to about 115 µM), for inactives: at the top dose activity, negative = inhibition, most hits filed as inhibitors | hit rate 70% among 150 | purified GALK, Kinase-Glo ATP depletion luminescence
Redox cycling: redox cycling activity in phenol red-HRP assay | hit rate 40% among 150 | Potency, µM (titrated, usually from 115 µM), inactives show at the highest dose activity change, negative = H2O2 signal, hits mostly inhibitors | Phenol red-HRP H2O2 redox cycling, absorbance 600 nm | shares compounds with Pol eta inh-1
HEK293 tox: reduces HEK-293 cell viability in GALK counter-screen; shares compounds with Pol eta inh-1; HEK-293 viability, ATP luminescence (CellTiter-Glo), 24/48 h; Potency, µM (titrated, usually from 46.1 µM), for inactives: at the highest dose activity change, negative = cytotoxicity, usual class: inhibitors; hit rate 10% among 170; further: potency means the concentration at half of the fitted maximal effect; on the % scale 0 is the no-effect control and ±100 the full control effect
Pol kappa inh-2: confirmation of human DNA polymerase kappa inhibitors; shares compounds with Pol eta inh-1; purified Pol-kappa, fluorescent strand-displacement substrate; Potency, µM, actives largely listed as inhibitors; hit rate 76% among 920; AID 720501; further: potency means the concentration at half of the fitted maximal effect
Pol eta inh-2: Pol eta (human) inhibition, cherry-pick confirmation. shares compounds with Pol eta inh-1. Pol eta primer extension, TAMRA/BHQ fluorescence, 10 min. Potency, µM, most hits filed as inhibitors. hit rate 64% among 2,600. AID 720502; further: potency means the concentration at half of the fitted maximal effect
FEN1 inh-2: FEN1 inhibition, cherry-pick retest | shares compounds with FEN1 inh-1 | FEN1 flap cleavage, TAMRA/BHQ2 fluorogenic DNA substrate | Potency, µM, hits mostly inhibitors | hit rate 79% among 880; further: potency means the concentration at half of the fitted maximal effect; nearly all actives have a fitted effect of over 60% in size
WRN helicase inh-2: WRN helicase inhibition, cherry-pick retest; WRN helicase DNA unwinding, fluorescence kinetic; hit rate 63% among 610; shares compounds with WRN helicase inh-1; Potency, µM (series often up to 57.1 µM), for inactives: at the top dose activity, negative = inhibition, hits mostly inhibitors; further: potency means the concentration at half of the fitted maximal effect; nearly all actives have a fitted effect of over 65% in size
TO displacement: counter-screen for WRN helicase inhibitors: DNA binding. shares compounds with WRN helicase inh-1. thiazole orange DNA binding displacement, fluorescence. Potency, µM (highest dose often 57.1 µM), without a hit: at the top dose activity change, negative = inhibition, most hits filed as inhibitors. hit rate 10% among 610. AID 720499;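 further: drop in dye fluorescence marks compound binding to DNA; potency means the concentration at half of the fitted maximal effect; on the % scale 0 is the no-effect control and ±100 the full control effect; nearly all actives have a fitted effect of over 60% in size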
BLM helicase inh: blocks human BLM helicase in WRN counterscreen; Potency, µM (highest dose often 57.1 µM), for inactives: at the highest dose activity change, negative = inhibition, hits mostly inhibitors; Recombinant BLM helicase DNA unwinding, red fluorescence; shares compounds with WRN helicase inh-1; hit rate 60% among 610; further: potency means the concentration at half of the fitted maximal effect; nearly all actives have a fitted effect of over 60% in size
Active calls of the source: *; ? = inconclusive; . = not tested or not shown; [ ] = dose if it differs, or a comment. Unless noted, the call rests on the fitted dose curve; in most records, active means well fitted curve in the direction sought with a large enough effect; inconclusive means small, poorly fitted or top-dose-only effect, or another doubt; inactive means no such curve, though single readings can be large; an effect the other way counts as inactive or inconclusive.

SMILES | Pol kappa inh-1 | Pol beta inh | Pol eta inh-1 | POLI inh | WRN helicase inh-1 | FEN1 inh-1 | TbPGK inh | POLI cherry-pick | Pol eta inh-2 | WRN helicase inh-2 | TO displacement | BLM helicase inh | others
Cc1ccc(N2C(=O)NC(=O)/C(=C/c3ccoc3)C2=O)cc1 | 22µM* | ? | 3.2µM* | 7.9µM* | 32µM* | 35µM* | 0.92µM* | 12* | 17* | . | . | . | FEN1 inh-2=60*
C[C@](O)(CS(=O)(=O)c1ccc(F)cc1)C(=O)Nc1ccc(C#N)c(C(F)(F)F)c1 | 1%[19.4 µM] | . | . | . | . | . | . | . | . | . | . | .
COc1ccc(OC)c(C(O)C(C)N)c1 (stereo unspecified) | -8%[60.1 µM] | 11% | -14% | 21% | 6% | 2% | . | . | . | . | . | .
NCCCC[C@@H](N)C(=O)O | 19%[60.1 µM] | . | . | . | . | . | . | . | . | . | . | .
O=C1NC(=O)N(Cc2ccc(F)cc2)C(=O)/C1=C\C=C\c1ccco1 | ? | ? | 20µM* | 14µM* | 35µM* | ? | . | ? | 30* | 7.6µM* | -12% | 4.3µM*
CCCCN1C(=O)/C(=C/C=C/c2ccco2)C(=O)NC1=S | 18µM* | 3.5µM* | 3.5µM* | 28µM* | 2.7µM* | 25µM* | 13µM* | 24* | 17* | 12µM* | 83% | 6.8µM* | FEN1 inh-2=34*
O=C(O)c1c(C(=O)O)c(-c2ccc(Br)cc2)n2c1CSC2 | 0% | 4% | 4% | ? | -5% | -16% | . | . | . | . | . | .
CC(C)c1ccc2c(c1O)CCC1C3=C(CC[C@]21C)C(=O)OC3 (stereo partly specified) | -13%[60.1 µM] | . | . | . | . | . | . | . | . | . | . | .
COc1ccc(CN2C(=O)NC(=O)/C(=C/c3ccoc3)C2=O)cc1 | 20µM* | 10µM* | 20µM* | 10µM* | 40µM* | 22µM* | 4.6µM* | 19* | 27* | 7.6µM* | -3% | 2.4µM* | FEN1 inh-2=76*
O=c1c(O)c(-c2ccc(O)c(O)c2)oc2cc(O)cc(O)c12 | 0.95µM* | 0.2µM* | 0.71µM* | 0.56µM* | ? | 40µM* | ? | 15* | 12* | 1.2µM* | ? | 1.1µM* | GALK confirm=42µM*;Redox cycling=-2%;HEK293 tox=?;Pol kappa inh-2=3*
COc1ccc(OC)c(NC(=O)COC(=O)c2cc3c(s2)CCC3)c1 | 13µM* | 7.9µM* | 10µM* | 3.5µM* | 24µM* | ? | 4.6µM* | 9.5* | 15* | 17µM* | ? | 3µM* | BAZ2B inh=22*;BAZ2B bead ctr=?
CCCCOc1ccc(C(=O)NCCc2csc(-c3ccc(OC)cc3)n2)cc1 | -6%[60.1 µM] | -18% | 1% | ? | . | -32% | . | . | . | . | . | .
O=C(Nc1ccc2oc(-c3cccnc3)nc2c1)c1ccc(-c2cccc(Cl)c2)o1 | -17% | ? | 71µM* | -7% | . | ? | . | 42* | 76* | 19µM* | 14% | 6.8µM*
CC(Cc1ccc(O)cc1)NCC(O)c1ccc(O)c(O)c1 (stereo unspecified) | . | . | 4µM* | . | 25µM* | . | . | 15* | 12* | 14µM* | -6% | 6.1µM* | Pol kappa inh-2=3.4*
CC[C@@H]1CN2CCc3cc(OC)c(OC)cc3[C@H]2C[C@@H]1C[C@@H]1NCCc2cc(O)c(OC)cc21 | -11%[12 µM] | . | . | . | . | . | . | . | . | . | . | .
C[C@]12CC[C@@H]3c4ccc(O)cc4C[C@@H](CCCCCCCCCS(=O)CCCC(F)(F)C(F)(F)F)[C@H]3[C@@H]1CC[C@@H]2O (stereo partly specified) | -8%[60.1 µM] | . | . | . | . | . | . | . | . | . | . | .
CC(C)c1ccc2oc(-c3ccc(NC(=O)c4cc5ccccc5o4)cc3)nc2c1 | 1% | -9% | -10% | 32% | . | -7% | . | . | . | . | . | .
OC[C@@H]1O[C@H](OC2[C@@H](O)[C@@H](O)[C@@H](O)O[C@@H]2CO)[C@H](O)[C@@H](O)[C@@H]1OC1O[C@H](CO)[C@@H](O)[C@H](O)[C@@H]1O (stereo partly specified) | 16%[60.1 µM] | . | . | . | . | . | . | . | . | . | . | .
